# Experimental data from PubChem BioAssay.
# Several values for one entry are separate records, joined by “and”; a condition that tells them apart may be missing. Equal entries are not always repeated. Where a structure was tested more than once in an assay, its records may differ in their call. Activity calls are given as the source filed them.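 Rule for the calls, unless noted: active = z-score of at least 1.8 in each of two replicates, scored against plate mean and spread of sample wells; inactive = the rest.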
# Key:
# [1] = yeast 75Q aggregation reduction – 75Q-TubU reporter (AID 1593); settings: Yeast 75Q polyglutamine aggregation reporter
# [2] = blockers of cytochrome c efflux from mitochondria – biochemical, purified mitochondria (AID 1603); settings: stronger effect = lower value;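 note: mouse liver mitochondria challenged with calcium chloride; signal normalized to the plate average as 100%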
# [3] = polyglutamine aggregate formation blockers (AID 1604); settings: polyglutamine-induced protein aggregation inhibition assay; stronger effect = higher value; tested at 2.5 µM
# [4] = P. berghei load reduction in hepatocytes – cell-based, HepG2, luciferase luminescence, HepG2 viability, primary screen (AID 624349; in the data active = parasite load remaining mostly below about 12%, no sharp cut-off; inactive = mostly above about 10%;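 note: 100% = mean of DMSO negative control wells on the same plate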); settings: P. berghei liver stage in HepG2, luciferase luminescence, concentration not given here; parasite load remaining: stronger effect = lower value; viability: measured here: HepG2 viability without parasites
# [5] = Wnt pathway potentiators raising nuclear beta-catenin – imaging, WNT3A-conditioned medium, mouse C2C12, NPC library, primary screen (AID 1117326; in the data active = nuclear beta-catenin stimulation mostly above about 4.2%, no sharp cut-off; inactive = mostly below about 10%); settings: stronger effect = higher value
# [6] = stimulators of insulin release from INS-1E, primary screen, cell-based, 5 mM glucose, NPC library (AID 1117329;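 active = compound raises insulin release from rat beta cells at 5 mM glucose, no numeric limit stated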); settings: rat INS-1E insulin secretion, at 10 µM, stronger effect = higher value
# [7] = growth inhibition of GSK3B-pretreated HCT116 cells – cell-based, CellTiter-Glo, 0.2 to 20 µM (AID 1117336;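 active = compounds lowering colon cancer cell viability after pretreatment blocking the GSK3B kinase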); settings: HCT116 viability after GSK3B inhibitor, at 20 µM, stronger effect = higher value
# [8] = inhibition of endothelial tube formation, primary screen, imaging, VEGF stimulated, CD31 staining, tube area, NPC library (AID 1117340;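 active = compound that reduces growth-factor-driven endothelial tube area in a mixed cell culture, no cutoff stated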); settings: VEGF-stimulated ADSC/ECFC co-culture, at 10 µM, stronger effect = higher value
# [9] = GLP1 release stimulators, primary, NCI-H716, NPC library (AID 1117341;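 active = compound raises GLP1 secretion from the human gut endocrine cells, with no numeric limit stated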); settings: NCI-H716 cells, at 10 µM, stronger effect = higher value
# [10] = HCT116 colon cancer cell growth inhibition, primary screen, CellTiter-Glo luminescence, NPC library (AID 1117342;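 active = compounds that lower survival of HCT116 colon cancer cells in the luminescence readout, no numeric limit stated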); settings: at 20 µM (top of the series)
# [11] = reduced SW480 viability measured with CellTiter-Glo, NPC library, primary (AID 1117343;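 active = compounds that lower viability of the colon cancer cells in the luminescence readout, with no numeric limit stated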); settings: CellTiter-Glo luminescence; at 20 µM (top of the series)
# [12] = NPC library primary testing for decreased DLD-1 cell viability via CellTiter-Glo (AID 1117346;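 active = compounds that lower survival of DLD-1 colon cancer cells in the luminescence readout, no cutoff given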); settings: DLD-1 viability, CellTiter-Glo luminescence; at 20 µM (top of the series)
# [13] = biological target: 6-phosphogluconate dehydrogenase, decarboxylating (Homo sapiens) (UniProt P52209); assay: inhibition of human phosphogluconate dehydrogenase – biochemical, recombinant enzyme, NADPH absorbance, primary screen (AID 1159550;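 active = at least 20% inhibition of 6-phosphogluconate dehydrogenase activity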); settings: recombinant 6PGD, NADPH absorbance 341 nm; at 10 µM; stronger effect = higher value
# [14] = EMT-state selective cytotoxicity in co-culture – imaging, PC-3E GFP, TEM4-18 mCherry, primary screen (AID 1345086;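 active = compounds killing one labelled cell type while sparing the other, by normalised counts and ratio limits, not self-fluorescent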;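 for all read-outs here: cells exposed to compound for 72 h before imaging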;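 for red/green cell ratio (normalised): normalised mesenchymal count divided by normalised epithelial count so high means epithelial killing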); settings: PC-3E GFP / TEM4-18 mCherry co-culture, imaging cell counts, at 1 µM; for red/green cell ratio (normalised): actives lie on both sides
# [15] = system: Aerobactin synthetase IucA (Klebsiella pneumoniae hvKP1); assay: IucA enzyme inhibition, primary screen, biochemical, Spectrum library (AID 1346200; call rule not given here;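 note: 100% = wells without compound and 0% = wells lacking enzyme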); settings: malachite green pyrophosphate, A620, at 8 µM, stronger effect = lower value
# [16] = viability loss with induced miR-34 in A549 – imaging, A549 dox-inducible miR-34, nuclei and caspase counts, primary screen (AID 1347080;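 active = compounds whose cell count with miR-34 switched on is under 0.7 times the count with it off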); settings: A549 miR-34 inducible, Hoechst nuclei count, 48 h
# [17] = MELAS cybrid and Rieske KO viability enhancers – cell-based, MELAS cybrids, Rieske KO mouse fibroblasts, CellTiter-Glo, primary screen (AID 1508586;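 active = mean z-score across replicates of 1.96 or higher in either the MELAS or the Rieske mutant cell line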;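 note: z relative to plate mean and SD of compound and empty wells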); settings: low glucose
# [18] = biological target: NAD(+) hydrolase SARM1 (Homo sapiens) (UniProt Q6SZW1); assay: blocking NAD cleavage by SARM1 SAM-TIR – cell lysate, NAD-Glo luminescence (AID 1508614;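 active = compound whose remaining NAD level is above about 45 nM, limit read from the data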;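 note: higher remaining NAD means stronger inhibition of SARM1 NADase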); settings: SAM-TIR HEK293T lysate NADase, at 1 µM, stronger effect = higher value
# [19] = biological target: Mitogen-activated protein kinase 7 (Homo sapiens) (UniProt Q13164); assay: Gal4-ERK5 driven luciferase induction – cell-based, HTS, primary screen (AID 1508626;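 active = luciferase signal above three times the same-plate solvent-only control wells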;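 note: luciferase driven by Gal4-ERK5 fusion binding five Gal4 sites before minimal TATA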); settings: HeLa Gal4-ERK5 transactivation, 18 h, at 5 µM, stronger effect = higher value
# [20] = galactose survival enhancers in mitochondrial complex I cybrids – cell-based, galactose medium, ATP luminescence, primary screen (AID 1645843); settings: complex I mutant cybrid cells, 72 h, stronger effect = higher value;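 note: positive z means more ATP and so rescue of galactose-driven cybrid death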
# [21] = measured here: epithelial PC-3E GFP cell survival
# [22] = measured here: mesenchymal TEM4-18 mCherry cell survival
# [23] = measured here: relative caspase fold change +Dox/-Dox
# [24] = measured here: total cells with miR-34 induction, stronger effect = lower value
# [25] = measured here: total cells without miR-34 induction
# [26] = MELAS cybrid survival, CellTiter-Glo 48 h, stronger effect = higher value
# [27] = Rieske KO mouse fibroblast survival, CellTiter-Glo 72 h
# Sequence of Mitogen-activated protein kinase 7 (Homo sapiens) (Q13164 whole entry, looked up, the tested form may be a part): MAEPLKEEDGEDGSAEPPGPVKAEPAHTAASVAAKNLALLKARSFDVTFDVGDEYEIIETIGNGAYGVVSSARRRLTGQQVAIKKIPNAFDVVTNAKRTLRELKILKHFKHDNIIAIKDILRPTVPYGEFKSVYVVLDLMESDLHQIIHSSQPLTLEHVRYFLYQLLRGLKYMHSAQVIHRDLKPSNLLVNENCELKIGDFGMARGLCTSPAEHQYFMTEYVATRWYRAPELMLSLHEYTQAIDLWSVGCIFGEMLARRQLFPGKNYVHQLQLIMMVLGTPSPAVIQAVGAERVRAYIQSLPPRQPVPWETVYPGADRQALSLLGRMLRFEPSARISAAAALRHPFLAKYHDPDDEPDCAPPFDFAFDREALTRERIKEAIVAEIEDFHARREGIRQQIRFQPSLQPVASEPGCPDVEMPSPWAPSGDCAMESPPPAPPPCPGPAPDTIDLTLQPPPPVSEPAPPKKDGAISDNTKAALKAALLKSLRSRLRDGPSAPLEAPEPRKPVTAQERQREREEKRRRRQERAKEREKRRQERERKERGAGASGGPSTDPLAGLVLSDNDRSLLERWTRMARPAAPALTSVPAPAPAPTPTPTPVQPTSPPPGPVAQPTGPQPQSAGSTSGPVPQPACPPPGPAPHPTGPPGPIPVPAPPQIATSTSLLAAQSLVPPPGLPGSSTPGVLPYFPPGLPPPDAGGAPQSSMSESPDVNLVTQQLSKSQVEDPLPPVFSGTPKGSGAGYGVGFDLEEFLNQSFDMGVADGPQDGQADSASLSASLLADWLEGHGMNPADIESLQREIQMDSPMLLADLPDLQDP
# Sequence of 6-phosphogluconate dehydrogenase, decarboxylating (Homo sapiens) (P52209 whole entry, looked up): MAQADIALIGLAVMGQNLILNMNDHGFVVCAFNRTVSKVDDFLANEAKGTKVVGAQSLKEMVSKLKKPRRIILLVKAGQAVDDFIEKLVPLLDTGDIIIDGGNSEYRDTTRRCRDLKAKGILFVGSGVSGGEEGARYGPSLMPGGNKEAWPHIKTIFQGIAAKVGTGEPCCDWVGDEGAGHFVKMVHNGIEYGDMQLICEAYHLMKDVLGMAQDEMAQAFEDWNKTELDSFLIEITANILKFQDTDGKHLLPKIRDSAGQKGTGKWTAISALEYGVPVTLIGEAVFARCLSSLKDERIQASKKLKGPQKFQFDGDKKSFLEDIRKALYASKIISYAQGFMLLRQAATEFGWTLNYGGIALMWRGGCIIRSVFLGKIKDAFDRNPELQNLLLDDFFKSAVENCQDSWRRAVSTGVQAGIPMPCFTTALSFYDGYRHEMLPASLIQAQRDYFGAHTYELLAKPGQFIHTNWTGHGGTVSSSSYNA
# Sequence of NAD(+) hydrolase SARM1 (Homo sapiens) (Q6SZW1 whole entry, looked up, the tested form may be a part): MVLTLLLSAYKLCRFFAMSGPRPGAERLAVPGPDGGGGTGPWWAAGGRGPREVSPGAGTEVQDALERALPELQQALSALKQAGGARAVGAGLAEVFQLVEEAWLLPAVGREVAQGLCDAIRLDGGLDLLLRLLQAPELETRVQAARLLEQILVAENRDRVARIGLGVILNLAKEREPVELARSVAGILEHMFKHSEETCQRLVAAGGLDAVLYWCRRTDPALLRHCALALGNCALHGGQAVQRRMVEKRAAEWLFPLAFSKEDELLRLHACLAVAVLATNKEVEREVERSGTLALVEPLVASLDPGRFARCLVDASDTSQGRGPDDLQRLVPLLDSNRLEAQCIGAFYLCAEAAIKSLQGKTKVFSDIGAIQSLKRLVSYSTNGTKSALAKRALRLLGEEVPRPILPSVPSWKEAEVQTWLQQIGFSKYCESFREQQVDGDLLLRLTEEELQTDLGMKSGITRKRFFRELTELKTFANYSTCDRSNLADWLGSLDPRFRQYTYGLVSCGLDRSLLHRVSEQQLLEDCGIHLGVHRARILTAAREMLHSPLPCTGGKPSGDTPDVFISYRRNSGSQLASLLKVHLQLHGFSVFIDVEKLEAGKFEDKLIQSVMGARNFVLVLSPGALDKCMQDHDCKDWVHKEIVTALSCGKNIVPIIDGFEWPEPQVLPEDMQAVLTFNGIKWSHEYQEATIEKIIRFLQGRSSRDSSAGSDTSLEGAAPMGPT
compound,measurement,setting,value
CC(CCc1ccccc1)NC(C)C(O)c1ccc(O)cc1 (configuration not stated),score,[1],1.53
same,cytochrome c release ratio,[2],0.84
same,inhibition of aggregation,[3],63.6%
same,parasite load remaining,[4],75.2% (inactive) and 69.3% (inactive)
same,viability,[4],72.4% and 90.8%
same,nuclear beta-catenin stimulation,[5]; at 10 µM,-0.2% (inactive)
same,nuclear beta-catenin stimulation,"[5]; stimulation, at 2 µM",-0.9%
same,insulin secretion stimulation,[6],43.4% (active)
same,viability decrease,[7],-3.7% (inactive)
same,tube area decrease,[8],16.8% (inactive)
same,GLP1 secretion stimulation,[9],-0.5% (inactive)
same,inhibition of viability,[10],16.9% (inactive)
same,viability decrease (inhibition),[11],24.3% (inactive)
same,viability decrease (inhibition),[12],-7.8% (inactive)
same,inhibition,[13],14.2% (inactive)
same,red/green cell ratio (normalised),[14],1.03 (inactive)
same,normalised cell number,[14]; [21],1.2
same,normalised cell number,[14]; [22],1.24
same,activity remaining,[15],82.9% (inactive)
same,fold change,[16]; stronger effect = lower value,1.06 (inactive) and 0.798 (inactive)
same,fold change,[16]; [23],0.901 and 0.92
same,cell count,[16]; [24],10600 and 10000
same,cell count,[16]; [25],10000 and 12600
same,z-score,[17]; [26],0.615 (inactive)
same,z-score,[17]; [27],-0.62
same,remaining NAD,[18],10 nM (inactive)
same,luciferase signal,[19],40 AU (inactive)
same,z-score,[20],-0.555 (inactive)
CN1CCc2cc(Cl)c(O)cc2[C@H]2c3ccccc3CC[C@@H]21,nuclear beta-catenin stimulation,[5]; at 10 µM,1.9% (inactive)
same,nuclear beta-catenin stimulation,"[5]; stimulation, at 2 µM",2.3%
same,insulin secretion stimulation,[6],20.2% (active)
same,viability decrease,[7],16.1% (inactive)
same,tube area decrease,[8],24.1% (inactive)
same,GLP1 secretion stimulation,[9],5.5% (inactive)
same,inhibition of viability,[10],28.5% (inactive)
same,viability decrease (inhibition),[11],46.5% (inactive)
same,viability decrease (inhibition),[12],21.2% (inactive)
CC(C)N(CCC(C(N)=O)(c1ccccc1)c1ccccn1)C(C)C (configuration not stated),score,[1],1.39
same,cytochrome c release ratio,[2],1.18
same,inhibition of aggregation,[3],70.4%
same,nuclear beta-catenin stimulation,[5]; at 10 µM,0.5% (inactive)
same,nuclear beta-catenin stimulation,"[5]; stimulation, at 2 µM",1.2%
same,insulin secretion stimulation,[6],0.8% (inactive)
same,viability decrease,[7],-17.4% (inactive)
same,tube area decrease,[8],15.3% (inactive)
same,GLP1 secretion stimulation,[9],-2.8% (inactive)
same,inhibition of viability,[10],-3.87% (inactive)
same,viability decrease (inhibition),[11],18.8% (inactive)
same,viability decrease (inhibition),[12],-13.7% (inactive)
same,inhibition,[13],5.28% (inactive)
same,red/green cell ratio (normalised),[14],1.1 (inactive)
same,normalised cell number,[14]; [21],1.22
same,normalised cell number,[14]; [22],1.34
same,activity remaining,[15],102% (inactive)
same,z-score,[17]; [26],-0.238 (inactive) and 0.483 (inactive)
same,z-score,[17]; [27],-0.211 and 0.374
same,remaining NAD,[18],10 nM (inactive)
same,luciferase signal,[19],32 AU (inactive)
same,z-score,[20],0.14 (inactive) and 0.36 (inactive) and 1.19 (inactive)
NCCc1ccc(O)cc1,score,[1],1.21
same,cytochrome c release ratio,[2],0.71
same,inhibition of aggregation,[3],39.2%
same,nuclear beta-catenin stimulation,[5]; at 10 µM,-0.5% (inactive)
same,nuclear beta-catenin stimulation,"[5]; stimulation, at 2 µM",1.3%
same,insulin secretion stimulation,[6],1.8% (inactive)
same,viability decrease,[7],4.6% (inactive)
same,tube area decrease,[8],-10% (inactive)
same,GLP1 secretion stimulation,[9],-1.8% (inactive)
same,inhibition of viability,[10],9.07% (inactive)
same,viability decrease (inhibition),[11],5.3% (inactive)
same,viability decrease (inhibition),[12],-2.9% (inactive)
same,inhibition,[13],-11.3% (inactive)
same,red/green cell ratio (normalised),[14],0.8 (inactive)
same,normalised cell number,[14]; [21],1.04
same,normalised cell number,[14]; [22],0.83
same,activity remaining,[15],108% (inactive)
same,fold change,"[16]; stronger effect = lower value, cell number ratio, induced over uninduced",0.965 (inactive)
same,fold change,[16]; [23],1.32
same,cell count,[16]; [24],10000
same,cell count,[16]; [25],10400
same,luciferase signal,[19],52 AU (inactive)
same,z-score,[20],0.68 (inactive)
CC(Cc1ccc(O)cc1)NCC(O)c1cc(O)cc(O)c1 (configuration not stated),score,[1],1.05
same,cytochrome c release ratio,[2],1.18
same,inhibition of aggregation,[3],70.4%
same,nuclear beta-catenin stimulation,[5]; at 10 µM,-1.3% (inactive)
same,nuclear beta-catenin stimulation,"[5]; stimulation, at 2 µM",-0.9%
same,insulin secretion stimulation,[6],0.5% (inactive)
same,viability decrease,[7],-4.2% (inactive)
same,tube area decrease,[8],18.4% (inactive)
same,GLP1 secretion stimulation,[9],1.7% (inactive)
same,inhibition of viability,[10],-2.93% (inactive)
same,viability decrease (inhibition),[11],-0.4% (inactive)
same,viability decrease (inhibition),[12],-21.3% (inactive)
same,inhibition,[13],-6.23% (inactive)
same,red/green cell ratio (normalised),[14],1.06 (inactive)
same,normalised cell number,[14]; [21],0.97
same,normalised cell number,[14]; [22],1.03
same,activity remaining,[15],110% (inactive)
same,fold change,[16]; stronger effect = lower value,1 (inactive) and 0.892 (inactive) and 0.893 (inactive)
same,fold change,[16]; [23],0.955 and 0.849 and 2.71
same,cell count,[16]; [24],10100 and 8600 and 10800
same,cell count,[16]; [25],10100 and 9640 and 12100
same,z-score,[17]; [26],0.566 (inactive)
same,z-score,[17]; [27],0.235
same,remaining NAD,[18],10 nM (inactive)
same,luciferase signal,[19],48 AU (inactive)
same,z-score,[20],-0.085 (inactive)
COc1ccc(C(CN(C)C)C2(O)CCCCC2)cc1 (configuration not stated),nuclear beta-catenin stimulation,[5]; at 10 µM,3.1% (inactive)
same,nuclear beta-catenin stimulation,"[5]; stimulation, at 2 µM",1.4%
same,insulin secretion stimulation,[6],2.1% (inactive)
same,viability decrease,[7],-40% (inactive)
same,tube area decrease,[8],1.5% (inactive)
same,GLP1 secretion stimulation,[9],4.1% (inactive)
same,inhibition of viability,[10],-3.77% (inactive)
same,viability decrease (inhibition),[11],-4% (inactive)
same,viability decrease (inhibition),[12],-3.8% (inactive)
same,inhibition,[13],-0.228% (inactive)
same,red/green cell ratio (normalised),"[14]; counts scaled to control wells, 1 = unselective",1.25 (inactive)
same,normalised cell number,[14]; [21],1.01
same,normalised cell number,[14]; [22],1.26
same,activity remaining,[15],123% (inactive)
same,z-score,[17]; [26],2.81 (active) and 0.624 (inactive) and -0.216 (inactive)
same,z-score,[17]; [27],-2.19 and 0.0731 and -0.394
same,remaining NAD,[18],10 nM (inactive)
same,luciferase signal,[19],48 AU (inactive)
same,z-score,[20],-0.07 (inactive) and 0.705 (inactive) and 0.625 (inactive)
CC[n+]1c(-c2ccccc2)c2cc(N)ccc2c2ccc(N)cc21,score,[1],0.43
same,cytochrome c release ratio,[2],0.84
same,inhibition of aggregation,[3],47.5%
same,parasite load remaining,[4],116% (inactive)
same,viability,[4],83.5%
same,nuclear beta-catenin stimulation,[5]; at 10 µM,17.6% (inactive)
same,nuclear beta-catenin stimulation,"[5]; stimulation, at 2 µM",1%
same,insulin secretion stimulation,[6],2.1% (inactive)
same,viability decrease,[7],-24.6% (active)
same,tube area decrease,[8],29.5% (inactive)
same,GLP1 secretion stimulation,[9],-2.8% (inactive)
same,inhibition of viability,[10],79.1% (active)
same,viability decrease (inhibition),[11],52.1% (active)
same,viability decrease (inhibition),[12],83.7% (active)
same,inhibition,[13],7.37% (inactive)
same,red/green cell ratio (normalised),[14],2.8 (inactive)
same,normalised cell number,[14]; [21],0.31
same,normalised cell number,[14]; [22],0.87
same,activity remaining,[15],95.2% (inactive)
same,remaining NAD,[18],10 nM (inactive)
same,luciferase signal,[19],104 AU (inactive)
CCOP(=S)(OCC)Oc1cc(C)nc(C(C)C)n1,nuclear beta-catenin stimulation,[5]; at 10 µM,-0.5% (inactive)
same,nuclear beta-catenin stimulation,"[5]; stimulation, at 2 µM",0.1%
same,insulin secretion stimulation,[6],0.4% (inactive)
same,viability decrease,[7],-71.8% (inactive)
same,tube area decrease,[8],0.2% (inactive)
same,GLP1 secretion stimulation,[9],-1.4% (inactive)
same,inhibition of viability,[10],11.6% (inactive)
same,viability decrease (inhibition),[11],34% (inactive)
same,viability decrease (inhibition),[12],2.6% (inactive)
same,inhibition,[13],-22.8% (inactive)
same,red/green cell ratio (normalised),[14],1 (inactive)
same,normalised cell number,[14]; [21],1
same,normalised cell number,[14]; [22],1
same,activity remaining,[15],77.6% (inactive)
same,fold change,[16]; stronger effect = lower value,0.932 (inactive)
same,fold change,[16]; [23],1.33
same,cell count,[16]; [24],9160
same,cell count,[16]; [25],9830
same,remaining NAD,[18],10 nM (inactive)
